Laboratory results published in PubChem BioAssay AID1159580 (chemical genetic matrix, 2015).
Screen size: about 5,500 compounds; about 2,000 (36%) were called active. Not shown: some 18% with an inconclusive outcome. No stated cut-off is given here; in the data, active means normalized growth mostly below about 0.91 (no sharp cut-off); inconclusive means no clear call, values can overlap the other calls; inactive means mostly above about 0.92. The list shows a part of the results.

Test: chemical genetic growth profiling, strain panel (AID 1159580);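 further: tested at 20 µM; growth read once vehicle control cultures reached saturation at 30 °C; 1 = growth at the plate median or of vehicle wells; lower values mean less growth of the strain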
Settings: S. cerevisiae deletion strains, growth OD
[1] = locus YAL040C, strain CLN3, active compounds read low
[2] = locus YCL061C, strain MRC1 (second series), active compounds read low
[3] = locus YDR363W, strain ESC2, active compounds read low
[4] = locus YER002W, strain NOP16, active compounds read low
[5] = locus YGR078C, strain PAC10, active compounds read low
[6] = locus YGR229C, strain SMI1, active compounds read low
[7] = locus YMR307W, strain GAS1, active compounds read low
[8] = locus YNL175C, strain NOP13, active compounds read low
[9] = locus YNL197C, strain WHI3, active compounds read low
[10] = locus YNL224C, strain SQS1, active compounds read low
[11] = locus YNL322C, strain KRE1, active compounds read low
[12] = locus YOR083W, strain WHI5 (second series), active compounds read low
[13] = locus YPL241C, strain CIN2, active compounds read low
[14] = locus YDR150W, strain NUM1, active compounds read low
[15] = locus YNL128W, strain TEP1, active compounds read low
[16] = locus YPL055C, strain LGE1, active compounds read low
[17] = locus YAL013W, strain DEP1, active compounds read low
[18] = locus YMR263W, strain SAP30, active compounds read low
[19] = locus YNL153C, strain GIM3, active compounds read low
[20] = locus YJR075W, strain HOC1, active compounds read low

Measured: normalized growth

N#C/C(=C\c1ccc(O)c(O)c1)C(=O)NCCCNC(=O)/C(C#N)=C/c1ccc(O)c(O)c1
inactive: [1] 0.994 | [2] 1.01 | [3] 0.999 | [4] 0.987 | [5] 0.992 | [7] 0.982 | [8] 1.01 | [9] 0.988 | [10] 1 | [11] 0.981 | [12] 1.01 | [13] 0.997
active: [6] 0.758

N#C/C(=C\c1ccc(O)c(O)c1)C(=O)NCCCc1ccccc1
inactive: [1] 0.98 | [2] 1 | [14] 0.991 | [3] 1.01 | [4] 0.993 | [5] 1 | [6] 0.941 | [7] 0.996 | [15] 0.996 | [8] 0.998 | [9] 1.01 | [10] 1 | [11] 1 | [12] 1.01 | [16] 0.991

COc1cc(/C=C(\C#N)C(=O)c2ccc(O)c(O)c2)cc(I)c1O
inactive: [17] 1.02 | [1] 1.03 | [2] 1.02 | [3] 1.02 | [4] 1 | [6] 0.971 | [18] 1.02 | [7] 1.03 | [15] 1.01 | [19] 1.02 | [8] 0.984 | [9] 1.04 | [10] 1 | [11] 1.03 | [12] 1.02

N#C/C(=C/c1ccc(O)c(O)c1)C(N)=S
inactive: [17] 0.959 | [1] 0.973 | [2] 0.997 | [4] 0.995 | [5] 0.995 | [6] 0.972 | [18] 0.956 | [7] 1 | [19] 0.988 | [8] 0.977 | [9] 0.98 | [10] 0.985 | [12] 0.958 | [13] 0.975
active: [3] 0.73

COc1cc(/C=C(\C#N)C(N)=S)cc(OC)c1OC
inactive: [17] 0.979 | locus YBR229C, strain ROT2, active compounds read low 1.02 | locus YCL061C, strain MRC1, active compounds read low 1 | locus YDL101C, strain DUN1, active compounds read low 0.943 | locus YDL134C, strain PPH21, active compounds read low 0.943 | [14] 0.961 | [5] 0.977 | locus YHR087W, strain rtc3, active compounds read low 0.986 | locus YJL187C, strain SWE1, active compounds read low 0.942 | locus YJR043C, strain POL32, active compounds read low 0.986 | [20] 0.983 | locus YLR039C, strain RIC1, active compounds read low 0.854 | locus YLR058C, strain SHM2 (second series), active compounds read low 1.01 | locus YLR262C, strain YPT6, active compounds read low 0.832 | locus YMR219W, strain ESC1, active compounds read low 1.02 | [18] 0.982 | [7] 1.15 | [19] 0.989 | locus YNL298W, strain CLA4 (second series), active compounds read low 0.886 | [11] 0.987 | [16] 0.966 | locus YPR135W, strain CTF4, active compounds read low 0.756
active: locus YEL061C, strain CIN8, active compounds read low 0.674 | locus YHR030C, strain SLT2, active compounds read low 0.476 | locus YKL190W, strain CNB1, active compounds read low 0.71 | locus YLR085C, strain ARP6, active compounds read low 0.377 | locus YML094W, strain GIM5, active compounds read low 0.86 | locus YNR030W, strain Alg12, active compounds read low 0.761 | [13] 0.558

N#C/C(=C\c1ccc(O)c(O)c1)C(=O)c1ccc(O)c(O)c1
inactive: [1] 1 | [2] 0.995 | [14] 0.997 | [3] 0.994 | [4] 1.02 | [5] 0.99 | [6] 1.03 | [7] 0.99 | [19] 1.04 | [8] 0.961 | [9] 0.994 | [10] 1 | [11] 0.99 | [12] 0.999 | [13] 0.991

N#CC(C#N)=Cc1cc(O)c(O)c(O)c1
inactive: [1] 0.951 | [2] 0.998 | [14] 0.988 | [3] 1 | [4] 0.996 | [6] 0.97 | [18] 0.996 | [7] 0.995 | [15] 0.986 | [19] 0.975 | [8] 1.01 | [9] 1.01 | [10] 0.999 | [12] 0.995 | [13] 0.999

N#C/C(=C\c1ccc(O)c(O)c1)C(=O)NCCc1ccccc1
inactive: [1] 0.986 | [2] 0.987 | [14] 0.988 | [3] 1 | [4] 0.995 | [5] 1.01 | [6] 0.952 | [20] 0.99 | [18] 1 | [7] 1.01 | [15] 0.999 | [8] 1 | [9] 1 | [10] 0.998 | [11] 1 | [12] 0.994 | [13] 0.996
